# PubChem BioAssay (NCATS)
# Records with an inconclusive call do not appear. Values without a mark were called inactive. The source made the active and inactive calls. Calls follow the shape of the dose curve; as a rule, active = well fitted cell-killing curve with a large enough effect; inconclusive = small, poorly fitted or top-dose-only effect; inactive = flat fitted curve, though single readings scatter.
# Assay: qHTS of pediatric cancer cell lines to identify multiple opportunities for drug repurposing: Primary screen for Rh18 cells (AID 1347102); also: nearly all actives have a fitted effect of over 65% in size
# Conditions: Rh18 rhabdomyosarcoma viability, CellTiter-Glo luminescence, 48 h; series mostly up to 46 µM; activity change, negative = cytotoxic: at the top concentration
# From the text: Drug repurposing or repositioning has been offered as a strategy for drug development in oncology programs. This approach has special potential for childhood cancers and other rare or orphan diseases, where the expected return on new drug development has been a disincentive to pharmaceuticals.
# In this project we exploit the poly-pharmacology of drugs to discover new indications via phenotypic screening of a panel of 19 well-characterized cell lines derived from solid tumors seen in children and adolescents. The goal is to identify approved drugs with previously unrecognized anticancer properties that has the potential to reveal new mechanisms and biological processes involved in carcinogenesis or drug resistance. We employed a titration-based paradigm (quantitative high-throughput screening or qHTS), where all compounds were tested at multiple concentrations for their effect on cell viability. Concentration-response curves (CRCs) were derived directly from the primary screen, and both potency and efficacy values were used to identify compounds with robust bioactivity profiles. We screened the NIH Chemical Genomics Center (NCGC) Pharmaceutical Collection (NPC) and Mechanism Interrogation Plate (MIPE) small molecule collections of approved and investigational compounds against these cell lines; and measured metabolically active cells after 48 hours of compound treatment as a proxy for cell viability.
# Assay Submitter: Nathalia J. Martinez, National Center for Advancing Translational Sciences, National Institutes of Health, Rockville, MD, USA; email: natalia.martinez@nih.gov
# [1] Shen, M et al. Quantitative high-throughput phenotypic screening of pediatric cancer cell lines identifies multiple opportunities for drug repurposing. Oncotarget 2017 Dec 19;9(4):4758-4772. PMID 29435139.
# The cells were obtained from University of North Carolina (UNC), Pediatric Preclinical Testing Program (PPT), and Coriell Institute (CI).
# qHTS cell viability assay:
# Cells were assayed in growth media at a density of 500-1,000 cells/well. Five microliters of cells were dispensed into 1,536-well, white, solid-bottom, TC-treated plates (Greiner Bio One) using a multidrop dispenser and incubated at 37 degrees C, 5% CO2, under a humidified atmosphere for 5 hours. Twenty-three nanoliters of compounds and controls (neutral control DMSO or positive control bortezomib at final concentration of 2.3 µM) were subsequently transferred by Kalypsys pintool. For primary screens, the MIPE collection was tested at 11-point dilutions (final concentrations range from 0.78 nM to 46 µM) and the NPC collection at 8-point dilutions (final concentrations range from 0.59 nM to 46 µM). Compounds tested in follow-up screens were assayed at 11-point dilutions. Cells were incubated for 48 hours, followed by addition of 3 µL of CellTiter-Glo (Promega). After a 15 min incubation at room temperature, samples were analyzed for luminescence intensity using a ViewLux High-throughput CCD imager equipped with clear filters.
# % is scaled to controls: 0 for no effect and ±100 for the full control effect; potency is read from the fitted curve at half-maximal effect.
Compound,"activity change, negative = cytotoxic",Potency
COc1cc(/C=C/C(=O)O[C@H]2CC[C@]34C[C@]35CC[C@]3(C)[C@@H]([C@H](C)CCC=C(C)C)CC[C@@]3(C)[C@@H]5CC[C@H]4C2(C)C)ccc1O,-27.2%,–
Nc1ccc(C(=O)O)cc1,21.8%,–
COc1cccc2c1C(=O)c1c(O)c3c(c(O)c1C2=O)C[C@@](O)(C(=O)CO)C[C@@H]3O[C@H]1C[C@H](N)[C@H](O)[C@H](C)O1,–,1880 nM (active)
CCCN1CCCC[C@H]1C(=O)Nc1c(C)cccc1C,4.1%,–
CCCSS/C(CCO)=C(\C)N(C=O)Cc1cnc(C)nc1N,-3.92%,–
CC(O)C(=O)O (stereo not given),13.5%,–
CN=C(NC#N)NCCSCc1csc(N=C(N)N)n1,8.05%,–
CN=C(NC#N)Nc1ccc(C2=NNC(=O)CC2C)cc1 (stereo not given),2.24%,–
CCOC(=O)c1cccc(N)c1,9.51%,–
CC(C)NC[C@@H](O)COc1cccc2ccccc12,-14.5%,–
CCn1cc(C(=O)O)c(=O)c2cnc(N3CCCC3)nc21,15.8% [at 9.22 µM],–
N[C@@H](CCC(=O)N[C@@H](CS)C(=O)NCC(=O)O)C(=O)O,7.15% [at 16.1 µM],–
CC[N+](CC)(CCNC(=O)C(=O)NCC[N+](CC)(CC)Cc1ccccc1Cl)Cc1ccccc1Cl,16.1%,–
NC(CS)C(=O)O (stereo not given),12.4%,–
CCCCOc1ccc(OCCCN2CCOCC2)cc1,-8.71%,–
CCN(CC)C(=O)/C(C#N)=C/c1cc(O)c(O)c([N+](=O)[O-])c1,13.6%,–
c1ccc(-c2ccc(C(c3ccccc3)n3ccnc3)cc2)cc1 (stereo not given),-16.2%,–
OC[C@@H](O)[C@@H](O[C@@H]1O[C@H](CO)[C@H](O)[C@H](O)[C@H]1O)[C@H](O)[C@@H](O)CO,20%,–
NCCc1ccn[nH]1,13.6%,–
NC(=O)CC[C@@H]1NC(=O)[C@H](Cc2ccccc2)NC(=O)[C@H](Cc2ccc(O)cc2)NC(=O)CCSSC[C@@H](C(=O)N2CCC[C@H]2C(=O)N[C@@H](CCCN=C(N)N)C(=O)NCC(N)=O)NC(=O)[C@H](CC(N)=O)NC1=O,13.1%,–

Compound,"activity change, negative = cytotoxic",Potency
O=C(O)CCCCC(=O)O,14.2%,–
Cc1onc(-c2c(Cl)cccc2Cl)c1C(=O)N[C@@H]1C(=O)N2[C@@H]1SC(C)(C)[C@@H]2C(=O)O,5.29%,–
CCN(CCCCOC(=O)c1ccc(OC)c(OC)c1)C(C)Cc1ccc(OC)cc1 (stereo not given),-14%,–
CC(C)(CO)[C@@H](O)C(=O)NCCCO,18.9%,–
Oc1c(Cl)cc(Cl)cc1Sc1cc(Cl)cc(Cl)c1O,19.8%,–
C=C1C[C@H]2[C@@H]3C=C(C)C4=CC(=O)CC[C@]4(C)[C@H]3CC[C@]2(C)[C@@]1(OC(C)=O)C(C)=O,-19.6%,–
Oc1c(I)cc(I)c2cccnc12,-5.26%,–
CCN1CCCC1=O,2.43%,–
CCCCCCCCCCOCC(O)CN (stereo not given),–,23700 nM (active)
Cc1ncc(CSSCc2cnc(C)c(O)c2CO)c(CO)c1O,4.08%,–
CC(C)(C)NC(=O)[C@@H]1CN(Cc2cccnc2)CCN1C[C@@H](O)C[C@@H](Cc1ccccc1)C(=O)N[C@H]1c2ccccc2C[C@H]1O,1.51%,–
NC(=O)c1cc[n+](CC2=C(C(=O)[O-])N3C(=O)[C@@H](NC(=O)Cc4cccs4)[C@H]3SC2)cc1,5.59%,–
COC(=O)[C@@H]1CC2=CC(=O)CC[C@]2(C)[C@@]23O[C@@H]2C[C@@]2(C)[C@@H](CC[C@@]24CCC(=O)O4)[C@H]13,15.9%,–
COc1ccc(OC)c(C(O)CNC(=O)CN)c1 (stereo not given),13.6%,–
C/C=C(/C(=C/C)c1ccc(O)cc1)c1ccc(O)cc1,0.598%,–
COCc1c(C(C)C)nc(C(C)C)c(/C=C/[C@@H](O)C[C@@H](O)CC(=O)O)c1-c1ccc(F)cc1,–,473 nM (active)
CCN(CC)CCNC(=O)COc1ccc(Cl)cc1,13.8%,–
O=C(CCN1CCC(c2ccccc2)C1)c1ccc2c(c1)OCCO2 (stereo not given),-14.9%,–
CC(=O)OCC(=O)[C@@]1(O)[C@H](C)C[C@H]2[C@@H]3CCC4=CC(=O)C=C[C@]4(C)[C@@]3(F)[C@@H](O)C[C@@]21C,13.8%,–
CC(=O)OCC(=O)[C@@]1(O)CC[C@H]2[C@@H]3CCC4=CC(=O)C=C[C@]4(C)[C@H]3[C@@H](O)C[C@@]21C,12.9%,–
